Reference: PubChem BioAssay
Values without a mark were called inactive. The source made the active and inactive calls.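 Rule for the calls, unless noted: active = mean inhibition over 43.08%, the solvent-only control mean plus 3 SD; inactive = the rest.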

Columns and labels:
[1] = target: Nuclear receptor coactivator 3 (Homo sapiens) (UniProt Q9Y6Q9); assay: NCOA3 GAL4-fusion reporter inhibition – cell-based, luminescence, quadruplicate, confirmation (AID 588792); details: HEK293 GAL4-SRC3 luciferase reporter, at 3.6 µM, stronger effect = higher value;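 note: 0% = DMSO treated cells and 100% = gossypol at 36 µM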
[2] = system: transactivating tegument protein VP16 (Human herpesvirus 1), Gal4-VP16 luciferase reporter; assay: repression of VP16-driven luciferase reporter – cell-based, luminescence, high throughput, counter-screen for SRC3 inhibitor project (AID 588794; in the data active = inhibition above about 30%); details: mammalian cells, at 3.6 µM, stronger effect = higher value
[3] = system: transactivating tegument protein VP16 (Human herpesvirus 1); assay: compounds suppressing VP16-driven luciferase signal – cell-based, luminescence, single concentration, counter-screen for SRC2 inhibitor project (AID 652007; in the data active = inhibition above about 36%); details: cell-based VP16 transactivation luciferase reporter, at 8.9 µM, stronger effect = higher value
[4] = target: Nuclear receptor coactivator 2 (Homo sapiens) (UniProt Q15596); assay: inhibition of GAL4-SRC2 driven luciferase expression – cell-based, luminescence, HEK293, triplicate, confirmation (AID 652008;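 active = mean inhibition above 46.5%, the solvent-only control mean plus 3 SD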;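 note: 0% = DMSO-treated cells and 100% = Gossypol at 36 µM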); details: HEK293 GAL4-SRC2 luciferase reporter, at 8.9 µM, stronger effect = higher value
[5] = target: Nuclear receptor subfamily 5 group A member 2 (Homo sapiens) (UniProt O00482); assay: NR5A2 activity suppression in reporter cells – cell-based, luminescence, confirmation (AID 651613; in the data active = inhibition above about 42%;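 note: HEK293T cells co-transfected with LRH-1 and StAR promoter luciferase reporter; 0% = vehicle wells and 100% = parental cells lacking receptor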); details: cell-based LRH-1 luciferase reporter, inverse agonism; at 3.6 µM; stronger effect = higher value
[6] = target: Steroidogenic factor 1 (Homo sapiens) (UniProt Q13285); assay: inverse agonism at SF1 nuclear receptor – cell-based, luminescence, high throughput, counter-screen for LRH-1 inverse agonist project (AID 651614; in the data active = inhibition above about 44%;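 note: cells cotransfected with StAR promoter reporter and SF1 expression vector; 0% = vehicle on cells with receptor and 100% = vehicle on cells lacking receptor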); details: cell-based SF1 luciferase reporter, at 3.6 µM, stronger effect = higher value
[7] = StAR promoter reporter inhibitors, counter-screen for LRH-1 inverse agonist project, cell-based, luminescence, high throughput (AID 651611; in the data active = inhibition above about 28%); details: StAR promoter luciferase reporter counterscreen, at 3.6 µM, stronger effect = higher value
[8] = compounds suppressing VP16-driven luciferase signal – cell-based, luminescence, high throughput, counter-screen for LRH-1 inverse agonist project (AID 651615; in the data active = inhibition above about 33%); details: Gal4-VP16 luciferase reporter cells, at 3.6 µM, stronger effect = higher value

Nuclear receptor coactivator 3 (Homo sapiens), sequence (Q9Y6Q9 whole entry, looked up, the tested form may be a part): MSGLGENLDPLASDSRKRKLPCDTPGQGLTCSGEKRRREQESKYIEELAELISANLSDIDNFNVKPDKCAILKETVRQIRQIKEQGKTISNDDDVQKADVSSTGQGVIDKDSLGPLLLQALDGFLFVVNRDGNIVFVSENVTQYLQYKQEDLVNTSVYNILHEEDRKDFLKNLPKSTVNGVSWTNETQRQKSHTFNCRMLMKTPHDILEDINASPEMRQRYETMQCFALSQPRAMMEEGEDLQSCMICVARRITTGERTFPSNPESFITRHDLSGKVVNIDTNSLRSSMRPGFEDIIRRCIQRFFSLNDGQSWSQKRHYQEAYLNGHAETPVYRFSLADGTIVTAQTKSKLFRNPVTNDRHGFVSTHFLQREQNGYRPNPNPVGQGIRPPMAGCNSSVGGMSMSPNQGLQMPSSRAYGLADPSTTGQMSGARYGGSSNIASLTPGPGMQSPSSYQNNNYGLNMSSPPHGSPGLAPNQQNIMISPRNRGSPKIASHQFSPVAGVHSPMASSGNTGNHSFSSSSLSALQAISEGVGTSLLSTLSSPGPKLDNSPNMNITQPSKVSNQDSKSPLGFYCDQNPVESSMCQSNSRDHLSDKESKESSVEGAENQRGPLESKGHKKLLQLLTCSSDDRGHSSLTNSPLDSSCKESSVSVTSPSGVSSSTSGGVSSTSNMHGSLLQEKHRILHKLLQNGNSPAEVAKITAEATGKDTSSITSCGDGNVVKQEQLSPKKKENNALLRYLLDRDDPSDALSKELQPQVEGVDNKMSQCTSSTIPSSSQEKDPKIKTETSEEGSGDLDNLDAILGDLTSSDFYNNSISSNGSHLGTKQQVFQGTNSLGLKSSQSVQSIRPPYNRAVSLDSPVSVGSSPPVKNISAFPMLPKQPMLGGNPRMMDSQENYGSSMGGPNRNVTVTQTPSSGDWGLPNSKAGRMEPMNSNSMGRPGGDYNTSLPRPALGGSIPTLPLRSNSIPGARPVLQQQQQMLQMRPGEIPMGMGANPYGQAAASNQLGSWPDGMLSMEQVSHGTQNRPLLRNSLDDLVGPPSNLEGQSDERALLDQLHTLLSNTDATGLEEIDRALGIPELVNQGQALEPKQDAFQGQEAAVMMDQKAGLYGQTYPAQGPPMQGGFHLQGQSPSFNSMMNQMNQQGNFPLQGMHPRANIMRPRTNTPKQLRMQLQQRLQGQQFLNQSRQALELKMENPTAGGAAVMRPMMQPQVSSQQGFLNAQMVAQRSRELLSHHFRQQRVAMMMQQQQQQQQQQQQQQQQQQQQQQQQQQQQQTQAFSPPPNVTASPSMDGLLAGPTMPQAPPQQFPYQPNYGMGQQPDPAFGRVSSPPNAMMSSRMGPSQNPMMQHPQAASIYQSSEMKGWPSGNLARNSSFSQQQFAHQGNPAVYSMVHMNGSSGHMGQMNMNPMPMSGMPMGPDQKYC
Nuclear receptor coactivator 2 (Homo sapiens), sequence (Q15596 whole entry, looked up, the tested form may be a part): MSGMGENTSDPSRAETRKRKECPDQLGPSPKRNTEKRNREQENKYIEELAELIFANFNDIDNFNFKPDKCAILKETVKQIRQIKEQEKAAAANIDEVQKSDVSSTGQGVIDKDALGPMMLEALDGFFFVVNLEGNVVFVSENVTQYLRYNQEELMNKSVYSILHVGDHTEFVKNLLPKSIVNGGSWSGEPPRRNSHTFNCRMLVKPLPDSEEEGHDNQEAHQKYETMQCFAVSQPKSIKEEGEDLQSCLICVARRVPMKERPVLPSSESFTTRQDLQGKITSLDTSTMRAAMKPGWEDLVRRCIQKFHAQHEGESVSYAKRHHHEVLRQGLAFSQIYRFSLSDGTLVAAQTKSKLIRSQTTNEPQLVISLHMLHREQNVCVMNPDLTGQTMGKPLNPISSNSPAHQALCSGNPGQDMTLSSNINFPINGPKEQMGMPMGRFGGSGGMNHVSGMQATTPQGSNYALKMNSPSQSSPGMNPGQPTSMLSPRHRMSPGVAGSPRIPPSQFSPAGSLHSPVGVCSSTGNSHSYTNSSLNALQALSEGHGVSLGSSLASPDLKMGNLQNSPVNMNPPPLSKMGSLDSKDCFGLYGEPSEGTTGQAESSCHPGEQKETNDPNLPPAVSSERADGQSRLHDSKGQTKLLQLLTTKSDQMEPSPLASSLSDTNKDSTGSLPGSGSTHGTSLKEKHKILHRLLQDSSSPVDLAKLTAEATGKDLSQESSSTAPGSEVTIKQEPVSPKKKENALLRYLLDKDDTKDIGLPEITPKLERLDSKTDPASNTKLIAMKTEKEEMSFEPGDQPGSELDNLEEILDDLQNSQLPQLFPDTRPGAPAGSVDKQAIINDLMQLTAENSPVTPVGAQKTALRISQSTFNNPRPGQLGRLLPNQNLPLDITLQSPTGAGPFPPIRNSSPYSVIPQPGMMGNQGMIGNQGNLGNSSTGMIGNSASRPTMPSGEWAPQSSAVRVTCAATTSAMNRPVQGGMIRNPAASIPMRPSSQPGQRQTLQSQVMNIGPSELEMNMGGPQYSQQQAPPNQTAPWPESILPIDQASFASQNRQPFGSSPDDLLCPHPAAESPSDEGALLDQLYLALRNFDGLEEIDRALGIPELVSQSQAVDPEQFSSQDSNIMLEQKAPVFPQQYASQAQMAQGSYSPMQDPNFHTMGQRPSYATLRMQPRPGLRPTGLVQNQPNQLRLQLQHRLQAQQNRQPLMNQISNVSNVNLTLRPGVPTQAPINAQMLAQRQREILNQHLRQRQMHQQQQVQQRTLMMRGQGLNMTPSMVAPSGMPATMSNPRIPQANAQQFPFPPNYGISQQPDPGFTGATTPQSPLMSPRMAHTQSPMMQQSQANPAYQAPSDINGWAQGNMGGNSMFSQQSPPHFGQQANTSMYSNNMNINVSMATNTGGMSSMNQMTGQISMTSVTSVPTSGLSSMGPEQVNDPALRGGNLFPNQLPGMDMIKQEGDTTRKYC
Nuclear receptor subfamily 5 group A member 2 (Homo sapiens), sequence (O00482 whole entry, looked up): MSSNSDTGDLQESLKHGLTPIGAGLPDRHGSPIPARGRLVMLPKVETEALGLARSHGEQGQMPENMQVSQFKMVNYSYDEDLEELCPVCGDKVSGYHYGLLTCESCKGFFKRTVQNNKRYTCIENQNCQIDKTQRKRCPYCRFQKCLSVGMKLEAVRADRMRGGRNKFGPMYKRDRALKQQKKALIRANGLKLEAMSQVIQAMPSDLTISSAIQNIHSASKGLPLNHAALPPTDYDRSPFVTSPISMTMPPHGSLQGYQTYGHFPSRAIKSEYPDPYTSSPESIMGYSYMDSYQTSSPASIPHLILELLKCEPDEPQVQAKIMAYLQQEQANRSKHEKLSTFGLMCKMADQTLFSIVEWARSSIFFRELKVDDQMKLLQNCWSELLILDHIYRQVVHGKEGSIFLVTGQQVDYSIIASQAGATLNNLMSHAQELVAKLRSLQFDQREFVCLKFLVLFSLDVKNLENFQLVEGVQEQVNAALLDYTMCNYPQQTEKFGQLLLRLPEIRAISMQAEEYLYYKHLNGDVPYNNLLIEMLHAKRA
Steroidogenic factor 1 (Homo sapiens), sequence (Q13285 whole entry, looked up): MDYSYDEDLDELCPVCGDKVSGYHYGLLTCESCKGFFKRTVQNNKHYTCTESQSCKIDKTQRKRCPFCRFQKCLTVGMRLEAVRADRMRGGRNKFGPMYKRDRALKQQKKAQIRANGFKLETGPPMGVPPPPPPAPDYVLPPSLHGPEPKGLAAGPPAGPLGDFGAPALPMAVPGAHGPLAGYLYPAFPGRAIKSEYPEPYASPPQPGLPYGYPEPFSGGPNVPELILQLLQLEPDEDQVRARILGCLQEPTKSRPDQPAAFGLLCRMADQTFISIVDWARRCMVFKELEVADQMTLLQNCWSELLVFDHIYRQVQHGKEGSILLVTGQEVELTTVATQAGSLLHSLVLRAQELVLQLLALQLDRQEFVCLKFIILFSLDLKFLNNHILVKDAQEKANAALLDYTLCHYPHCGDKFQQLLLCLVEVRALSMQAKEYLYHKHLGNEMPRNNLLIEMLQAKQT

Row | SMILES | inhibition [1] | inhibition [2] | inhibition [3] | inhibition [4] | inhibition [5] | inhibition [6] | inhibition [7] | inhibition [8]
1 | O=C(N[C@@H](Cc1ccccc1)C(=O)CCl)OCc1ccccc1 | 31.5% | 40.4% (active) | 64.2% (active) | 69.3% (active) | – | – | – | –
2 | CCOc1ccc(CC(=O)Nc2ccc(NC(=O)c3ccco3)cc2)cc1OCC | 64% (active) | -14.3% | 7.03% | 41.9% | – | – | – | –
3 | COc1ccc(OCC(=O)N/N=C/c2ccc(O[C@@H]3O[C@H](CO)[C@@H](O)[C@H](O)[C@H]3O)cc2)cc1 | 20.5% | 60.1% (active) | – | – | 64.5% (active) | 72.1% (active) | – | –
4 | COc1ccc(-c2csc3ncnc(NCCN4CCOCC4)c23)cc1 | 34.1% | 37.6% (active) | 0.34% | 41.1% | – | – | – | –
5 | O=c1cc(CCl)nc(Cc2c(Cl)cccc2Cl)[nH]1 | 21.2% | -8.27% | 16.8% | 54.1% (active) | – | – | – | –
6 | Cc1ccc2nc(NC(=O)CSCC(=O)OCC(=O)c3ccc(Br)cc3)sc2c1 | 36.5% | 40.5% (active) | 77.8% (active) | 89.2% (active) | – | – | – | –
7 | CC(=O)OCCN1c2ccccc2Sc2cnccc21 | 43.4% (active) | 26.4% | -4.99% | 23.7% | – | – | – | –
8 | O=C(C1=C(c2ccccc2)C(=O)c2ccccc2C1=O)c1ccccc1 | 93.3% (active) | 90.4% (active) | 63.8% (active) | 66.4% (active) | – | – | – | –
9 | O=C(O)c1ccc(N/N=C/c2ccc3c(c2)OCO3)cc1 | -1.59% | -12.1% | -0.58% | 51.3% (active) | – | – | – | –
10 | CCCCN(CC)Cc1ccc(CNC(=S)Nc2ccc(C)cc2Cl)o1 | 14.2% | -5.53% | 12.7% | 30.4% | – | – | – | –
11 | CC(C)(C)c1ccc(-c2noc(CCC(=O)Nc3cccnc3)n2)cc1 | 41% | 25.7% | 67.8% (active) | 80.8% (active) | – | – | – | –
12 | O=C(O)CCn1c(O)c(C=C2N=c3ccccc3=N2)sc1=S | 12.5% | 13.2% | 34.1% | 72.1% (active) | – | – | – | –
13 | S=C(NCCCc1cnc[nH]1)NCCCN(Cc1ccc(Cl)cc1)c1ccc(Br)cn1 | 83.9% (active) | 57.4% (active) | -0.33% | 51.4% (active) | 102% (active) | 96.4% (active) | 91.2% (active) | 82.4% (active)
14 | CCN(CC)S(=O)(=O)c1ccc(N/N=C/c2cc(OC)ccc2O)nc1 | 31.4% | 31% (active) | -11% | 19.9% | – | – | – | –
15 | O=C(NC(CSCc1ccccc1)C(=O)N/N=C/c1ccc(O)cc1O)c1ccc([N+](=O)[O-])cc1 (stereo not drawn) | 31.7% | 34.8% (active) | -26.8% | 8.58% | – | – | – | –
16 | O=S(=O)(c1ccc(F)cc1)c1snnc1-c1ccccc1 | 29% | 8.39% | 27.8% | 28.7% | – | – | – | –
17 | Cc1ccc(C2=NN(C(=O)CCl)C(c3ccco3)C2)o1 (stereo not drawn) | 38.2% | 7.74% | 15.3% | 51.2% (active) | – | – | – | –
18 | CCOc1cc(/C=C2\COc3ccccc3C2=O)ccc1OCC(=O)N(C)C | 17.5% | 28.5% | 32.2% | 27.8% | – | – | – | –
19 | CC(=O)CSc1ccc(-c2nc3cc(C)c(C)cc3[nH]2)cn1 | 22.4% | 3.79% | 10.4% | 78.8% (active) | – | – | – | –
20 | Cc1ccc(NC(=O)c2ccccc2NS(=O)(=O)c2ccc(F)cc2)cc1S(=O)(=O)N1CCCCC1 | 12.2% | 24% | 10.3% | 27.6% | – | – | – | –
21 | Cc1ccc(/C=C2\SC(=S)N(CCCC(=O)Nc3ccc(O)cc3)C2=O)cc1 | 18.4% | 10.3% | 36.9% (active) | 69.4% (active) | – | – | – | –
22 | O=C(c1ccc(S(=O)(=O)c2ccc(F)cc2)c([N+](=O)[O-])c1)N1CCCCCC1 | 11.4% | 18.9% | 15.7% | 29.9% | – | – | – | –
23 | COc1ccc(Cc2nnc(N/N=C/c3ccc(O)cc3)[nH]c2=O)cc1OC | 84.4% (active) | 81% (active) | 33.1% | 50.5% (active) | – | – | – | –
24 | Cc1ccc(-n2nnnc2Sc2ccc(S(=O)(=O)NCCN(C)C)cc2[N+](=O)[O-])cc1 | 33.8% | 35.9% (active) | 18.6% | 31.4% | – | – | – | –
25 | O=C(OCc1ccccc1)c1ccc(NCc2cc(O)ccc2O)cc1 | 70.6% (active) | 25.9% | 94.5% (active) | 90% (active) | – | – | – | –
26 | CCN(c1cccc(C)c1)c1ncnc2nc[nH]c12 | 35.9% | 21.8% | -7.68% | 28.4% | – | – | – | –
